Screening data as filed in PubChem BioAssay.
Wnt bcat act = Wnt/beta-catenin pathway activators, primary screen, cell-based, plate reader, single point; Wnt/beta-catenin reporter cell assay, activator; actives 1.2% (n = 300,000); activation, % at 9.35 µM; in the data active means activation above about 30%, passing the limit was not always enough; inconclusive means no clear call, values can overlap the other calls
MITF TRPM1 HTS = activators of MITF-driven TRPM1 promoter reporter, primary screen, cell-based, SK-MEL-5, luciferase, single point; SK-MEL-5 TRPM1-promoter luciferase, 24 h; % of positive control, neutral wells = 0; AID 588334, 2011; activation, % at 12.5 µM; actives 0.75% (n = 300,000);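 active means mean activation of at least 80% with every replicate also reaching 80%; inconclusive means mean reaches 80% but some replicate falls short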
MLL AF4-AF9 inh = inhibitors of AF4 peptide binding to AF9, primary screen, biochemical, AlphaScreen, biotin-AF4 peptide, FLAG-AF9, single point | actives 0.47% (n = 350,000) | AID 651704, 2012 | inhibition, % at 10 µM;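 active means every replicate reaching a set inhibition limit, whatever the replicate mean, cut at about 25% in these data; inconclusive means mean inhibition reaches that limit but some replicates miss it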
Target sequence (P42568 whole entry, looked up): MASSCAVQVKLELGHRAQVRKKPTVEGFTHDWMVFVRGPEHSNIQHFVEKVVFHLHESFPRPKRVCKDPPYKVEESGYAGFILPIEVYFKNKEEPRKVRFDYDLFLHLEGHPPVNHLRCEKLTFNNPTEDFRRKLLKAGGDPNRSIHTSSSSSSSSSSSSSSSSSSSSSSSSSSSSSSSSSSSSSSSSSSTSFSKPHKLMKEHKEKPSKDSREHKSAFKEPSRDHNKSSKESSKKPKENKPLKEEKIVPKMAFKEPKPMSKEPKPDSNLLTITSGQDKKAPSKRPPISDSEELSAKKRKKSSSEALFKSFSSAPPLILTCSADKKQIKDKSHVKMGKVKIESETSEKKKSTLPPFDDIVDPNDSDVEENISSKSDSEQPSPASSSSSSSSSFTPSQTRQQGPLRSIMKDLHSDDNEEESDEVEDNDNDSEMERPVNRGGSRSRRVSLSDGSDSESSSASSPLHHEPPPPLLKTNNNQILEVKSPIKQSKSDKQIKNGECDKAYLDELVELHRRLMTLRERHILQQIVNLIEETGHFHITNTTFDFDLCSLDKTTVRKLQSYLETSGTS
Ecoli rRNA inh = reduced GFP signal of wild-type E. coli, primary screen, bacterial rRNA inhibitor project, GFP/RFP fluorescence, OD600, single point; GFP signal change (wild-type ribosome), % (concentration not given with the values); AID 720706, 2013; E. coli WT GFP vs humanized-ribosome RFP mutants, 24 h; stronger effect = lower value; DMSO median 0, no signal -100; actives 1.6% (n = 350,000);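 active means significant combined selectivity score with lowered wild-type GFP, culture density cut under 30%, mutant RFP and density less affected; inactive means any of these conditions unmet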
esBAF inh = Bmi1 luciferase reporter increase in mESCs, primary screen, esBAF inhibitor project, mouse ES cells, Bmi1 luciferase knock-in, single point. 24 h; 100% = twice the neutral-well signal. reporter increase, % at 12.5 µM. actives 2% (n = 350,000). AID 602393, 2012; in the data active means activation above about 40%; inconclusive means no clear call, values can overlap the other calls;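 further: a rise in the Bmi1 reporter signal indicates esBAF inhibition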
Hits are given with their value; 0 = inactive; ? = inconclusive; - = no result given. Sampled rows, rich in hits. Any-hit rate of the full collection: about 3.7%.

SMILES | Wnt bcat act | MITF TRPM1 HTS | MLL AF4-AF9 inh | Ecoli rRNA inh | esBAF inh
O=C(Nc1ccc(Cl)cn1)Nc1ccc(Cl)cn1 | 0 | 0 | 0 | 0 | -
Cc1ccc(C(=O)Nc2ccc(N3CCOCC3)cc2)cc1 | - | 0 | - | 0 | 56
CCCNC(=O)N1C[C@@H](C)[C@H](OC)CN(C)C(=O)c2ccc(NC(=O)C3CCC3)cc2OC[C@H]1C | - | - | 0 | 0 | -
Cc1ccc(C(=O)CNc2ccccc2)cc1 | 0 | 0 | 0 | 0 | 62
COc1ccc(C2CC(=O)c3ccccc3O2)cc1 (stereo not drawn) | 42.6 | 125.8 | 0 | 0 | 60.7
COc1ccc(C(=O)Nc2nc3c(s2)Cc2cc(OC)ccc2-3)cc1 | - | 0 | - | - | 0
Cc1cccc(-c2cc(N)n(-c3ccccc3)n2)c1 | 0 | 87 | 0 | 0 | 54
COc1cc(/C=C/c2ccc3cccc(O)c3n2)cc(Br)c1OC | ? | 0 | 0 | 0 | 66
CCC(=O)N1CCc2cc(Br)cc(S(=O)(=O)N3CCCCCC3)c21 | 0 | 0 | - | - | 0
O=C(Nc1ccc(N2CCCCC2)c(Cl)c1)c1cccnc1 | 0 | 0 | - | - | 48.6
Cc1cccc(C(=O)Nc2sc(-c3ccccc3)cc2C(=O)O)c1 | 0 | 92.6 | 0 | 0 | 68.1
O=C(Nc1nc2ccccc2[nH]1)c1cccs1 | 46 | 0 | 0 | 0 | 0
CSCc1ccc(C(=O)NCCSc2ccc(Br)cc2)cc1 | ? | 108 | 0 | 0 | 48
COc1ccc2c(c1)CC/C(=C\c1ccc(OC)c(Cn3cccn3)c1)C2=O | - | - | - | - | 86.8
CCCC1Oc2ccccc2C(=O)N(CC(=O)c2ccc3c(c2)OCCO3)C1=O (stereo not drawn) | 0 | 0 | 0 | 0 | 60
Nc1[nH]ncc1N=Nc1ccc(Cl)cc1 | - | 0 | - | - | 47
CNC(=O)c1ccc(-c2cc(C(F)(F)F)nn2C)s1 | 35 | - | 0 | 0 | -
COc1ccc(CN(C)C[C@@H]2Oc3ccc(NS(=O)(=O)c4ccc(C)cc4)cc3C(=O)N([C@H](C)CO)C[C@H]2C)cc1 | - | - | 0 | 0 | 0
O=C(COC(=O)C1CC1)NCCc1ccccc1 | 0 | 0 | 0 | - | 0
COc1cccc(NC(=O)CN2CCSc3ccccc32)c1 | 0 | 0 | 0 | 0 | -
CCOc1ccc(NC(=O)CN(C)C(=O)C2CC(=O)N(c3cccc(SC)c3)C2)cc1OCC (stereo not drawn) | 0 | 0 | 0 | 0 | 0
O=C(NCCn1ccc2ccccc21)c1ccc2c(c1)OCO2 | 38 | 0 | 0 | 0 | 52
COc1ccc(-c2ccc3c(c2)[C@@H]2[C@@H](CCN2C(=O)Nc2ccc(F)cc2)[C@H](CO)N3C)cc1 | - | - | 30.0 | 0 | -
CCCCCc1cc(=O)oc2c(C(CCN3CCCC(C)C3)c3ccc(OC)cc3)c(OC)cc(OC)c12 (stereo not drawn) | 0 | 0 | 0 | -37 | 0
COc1cc(CN2CC(=O)N(c3ccccc3Cl)C2=S)cc(OC)c1OC | 0 | 0 | 0 | -18.1 | 0
SMILES | Wnt bcat act | MITF TRPM1 HTS | MLL AF4-AF9 inh | Ecoli rRNA inh | esBAF inh
Cc1ccc2c(c1)COc1c3ccc(C(=O)N4CCOCC4)cc3nn1-2 | 43 | ? | 0 | 0 | 57
CCCn1cnc2c(SCc3ccc(Cl)cc3)nc(N)nc21 | 0 | 0 | 0 | 0 | 0
COCCNC(=O)[C@H]1[C@H](CO)[C@H]2Cn3c(ccc(C4=CCCCC4)c3=O)[C@@H]1N2C(=O)C1CCC1 | - | - | 0 | 0 | 0
COc1ccccc1-n1c(SCC(=O)NC2CCS(=O)(=O)C2)nc2ccccc2c1=O (stereo not drawn) | 0 | 0 | ? | 0 | 0
CCOC(=O)c1c(NC(=O)c2ccno2)c2cc([N+](=O)[O-])ccc2n1C | 0 | - | - | 0 | -
O=C(Nc1ccc(C(F)(F)F)cc1)c1ccc2ncsc2c1 | 0 | - | 0 | 0 | 58
CC1CCc2nc3ccccc3c(C(=O)OCC(=O)NC3CCS(=O)(=O)C3)c2C1 (stereo not drawn) | 0 | 0 | 0 | -28.9 | -
COc1cccc2[nH]c(=O)c(-c3ccccc3)cc12 | 0 | 105 | 0 | 0 | 0
COc1ccc(-c2c3c(nc4sc(C(=O)Nc5ccccc5)c(N)c24)CCC3)cc1 | 36 | 0 | - | - | 53
COC(=O)c1ccc(NC(=O)Nc2ccc(OC)cc2)cc1 | 0 | 0 | 0 | 0 | 0
CNC(=O)NC(=O)C(C)OC(=O)c1ccc(Cl)c(S(=O)(=O)Nc2ccc(F)cc2)c1 (stereo not drawn) | 0 | 0 | 0 | -26.4 | 0
Cn1c(NC(=O)c2ccco2)c(-c2ccc(Cl)cc2)c(=O)c2ccccc21 | - | 0 | - | - | 0
O=C(COC(=O)c1ccc(N2CCCC2=O)cc1)Nc1ccccc1 | 0 | 0 | 0 | 0 | 0
N#CCCN1CCN(C(=S)c2ccc(-c3cc(Cl)ccc3Cl)o2)CC1 | - | - | - | - | 0
S=C(Nc1ccc2nsnc2c1)N1CCCCCC1 | 0 | 94 | 0 | 0 | -
Clc1ccc(/C=C/c2ncc3ccccn23)cc1 | 41 | 0 | 0 | 0 | -
CN1c2ccc(C3=CCCCC3)cc2[C@H]2[C@H](CCN2C(=O)C2CCCCC2)[C@H]1CO | - | - | 26.5 | 0 | -
Cc1nnc(SCC(=O)Nc2ccccc2)c2ccccc12 | 0 | 0 | 0 | 0 | 68.9
CSc1ncccc1-c1nc2ccccc2[nH]1 | 0 | 0 | - | - | 0
O=C(/C=C/c1ccc(F)cc1)NC(Cc1c[nH]c2ccccc12)C(=O)O (stereo not drawn) | 0 | 0 | 0 | 0 | 0
CCOC(=O)/C=C(\C)N1N=C(c2ccccc2)CC1c1ccccc1 (stereo not drawn) | 0 | 0 | 0 | 0 | -
Cc1ccccc1NC(=O)c1cc2ccccn2n1 | 59 | 0 | 0 | 0 | -
COc1ccc(-c2[nH]ncc2CNC(C)c2ccccc2Cl)cc1F (stereo not drawn) | 43 | 0 | 0 | 0 | 0
O=C(CCN1C(=O)c2ccccc2C1=O)N1CCN(c2ccccc2)CC1 | - | 0 | - | - | 0
CCSc1ncccc1-c1nc2ccccc2[nH]1 | 0 | 0 | - | - | 0
SMILES | Wnt bcat act | MITF TRPM1 HTS | MLL AF4-AF9 inh | Ecoli rRNA inh | esBAF inh
O=C(NCCc1ccccc1)c1cc(-c2ccco2)on1 | 141 | 0 | 0 | 0 | 0
Cc1ccc(-c2cc(-c3ccccc3C)[nH]n2)c(O)c1 | - | 0 | - | - | 0
Cn1ccs/c1=N\C(=O)Nc1ccccc1 | 0 | 91 | 0 | 0 | 56
CCS(=O)c1scc(-c2ccc(Cl)cc2)c1C#N (stereo not drawn) | 0 | 0 | 0 | -32 | 0
Cc1ccc(NC(=O)C2=NNC(=O)CC2)cc1F | 34 | 0 | 0 | 0 | -
CC(C)NC(=O)c1cc(-c2ccc3c(c2)OCO3)on1 | 42.8 | - | 0 | 0 | 0
Cc1cc(C(=O)C(=O)O)c(C)n1-c1ccc(Cl)cc1 | 0 | 0 | 0 | 0 | 0
